For 21 compounds, growth inhibition results are on record in PubChem BioAssay (NCI).

The nature of experiment [1]: NCI Yeast Anticancer Drug Screen. Data for the rad50 strain (AID 155).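 Note: 0% = growth of vehicle-only cultures of the same strain.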 The conditions noted are these: S. cerevisiae rad50 strain growth inhibition; at 50.0 µM; active compounds read high. Put shortly: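 A DNA repair-deficient yeast mutant serves as the test organism; compound-induced growth inhibition is calculated against vehicle-treated cells.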
A short description of experiment [2]: NCI Yeast Anticancer Drug Screen. Data for the mec2-1 strain (AID 157). The conditions noted are these: S. cerevisiae mec2-1 strain, at 50.0 µM, active compounds read high. Put shortly:
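Mutant yeast (mec2-1) grown with compound; growth inhibition relative to vehicle control reported.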

Experiment [3] can be described thus: NCI Yeast Anticancer Drug Screen. Data for the sgs1 mgt1 strain (AID 161).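 Note: 0% = growth of cultures given vehicle only.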 The following applies: S. cerevisiae sgs1 mgt1 strain, at 50.0 µM, active compounds read high. The procedure, abridged:
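Growth of a repair-deficient yeast mutant was monitored after compound treatment and expressed as inhibition relative to vehicle-treated cultures.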

Experiment [4] can be described thus: NCI Yeast Anticancer Drug Screen. Data for the cln2 rad14 strain (AID 165).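 Note: 0% = growth equal to vehicle treated cultures.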 The conditions noted are these: S. cerevisiae cln2 rad14 strain, at 50.0 µM, active compounds read high. Put shortly: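 Readout is yeast growth inhibition versus vehicle-treated controls, using a strain with cln2 and rad14 alterations exposed to compound.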
The nature of experiment [5]: NCI Yeast Anticancer Drug Screen. Data for the bub3 strain (AID 167). The conditions noted are these: S. cerevisiae bub3 mutant strain, at 50.0 µM, active compounds read high. The procedure, abridged: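 Inhibition values come from growth of compound-treated mutant yeast normalised to vehicle-treated controls.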
Experiment [6] can be described thus: NCI Yeast Anticancer Drug Screen. Data for the mlh1 rad18 strain (AID 175). The following applies: S. cerevisiae mlh1 rad18 strain growth inhibition; at 50.0 µM; active compounds read high. Put shortly: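 Genetically defined yeast (DNA repair-deficient) exposed to compounds; growth inhibition determined relative to vehicle.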

This is part of a sample that, as a whole, favours compounds with a hit. Of some 79,000 tested, about 15% had one in any assay. A number with no mark means an inactive call. The source made the active and inactive calls. Cut-off read from the data, not from the text of the source: active = growth inhibition above about 70%; inactive = the rest. Where a SMILES comes first, the peptide text is derived from it. [ ]: non-standard residue; d: D form. The star is where a group is joined. ξ: configuration not given here. Cbz = O=C(OCc1ccccc1)*; ξNva = CCCC(N)C(=O)O

As for `NC(Cc1ccc(O)c(O)c1)P(=O)(O)O` (stereo unspecified), the growth inhibition in experiment [1] was -72.8%; in experiment [2], -38%; in experiment [3], -35.7%; in experiment [4], -5.75%; in experiment [5], -0.1%; in experiment [6], -27.8%.
Regarding `O=C(c1ccc(Cl)cc1)c1onc(-c2ccccc2)c1-c1ccccc1`, the growth inhibition in experiment [1] is -13.6%; in experiment [2], 0%; in experiment [3] it was -0.3%; in experiment [4], -43.9%; in experiment [5], -9.2%; in experiment [6], -3.05%.
Regarding `Nc1nc(N)c2nc3c(nc2n1)CCCC3`, the growth inhibition in experiment [1] was -15.9%; in experiment [2], -35.7%; in experiment [3], -18.3%; in experiment [4], 8.95%; in experiment [5], -13.1%; in experiment [6] it was -25.7%.
Turning to `COc1ccccc1C1c2cc3c(cc2OC(O)(CO)C1C(=O)O)OCO3` (stereo unspecified) (tested in a mixture with another compound), the growth inhibition in experiment [1] is -18.4%; in experiment [2] it was -22.7%; in experiment [3], -15.3%; in experiment [4], -14%; in experiment [5] it was -20.6%; in experiment [6], -3.15%.
Turning to `CC(=O)NC1c2ccccc2CCC1OC(C)=O` (stereo unspecified), the growth inhibition was -16.4% in experiment [1]; -8.05% in experiment [2]; 22.9% in experiment [3]; -1.8% in experiment [4]; -8.55% in experiment [5]; -34.8% in experiment [6].
Turning to `COc1cccc2c1C(=O)C=CC2=O`, the growth inhibition in experiment [1] was 76.8% (active); in experiment [2], 80.7% (active); in experiment [3], 84.3% (active); in experiment [4] it was 87.2% (active); in experiment [5], 87.2% (active); in experiment [6], 91.8% (active).
Consider `CCS(=O)(=O)c1ccc(NC(=O)OCc2ccccc2)cc1`, for which the growth inhibition in experiment [1] was 12.1%; in experiment [2], 23.4%; in experiment [3], 22.4%; in experiment [4] it was -4.4%; in experiment [5], 25.5%; in experiment [6], -2.4%.
In the case of `Cc1ccc(NC(=O)C(=O)C(C2C(C)CC(=O)C2CC(=O)O)[N+](=O)[O-])cc1` (stereo unspecified), the growth inhibition in experiment [1] was 23.6%; in experiment [2] it was 11.7%; in experiment [3], 12.2%; in experiment [4], 17.7%; in experiment [5], 13.7%; in experiment [6], 30.6%.
As for `C=C1C(=O)C=C2C=C3C(=O)C(C)(C)C[C@]3(O)C12C` (stereo partly specified), the growth inhibition in experiment [1] is 84.3% (active); in experiment [2] it was 92% (active); in experiment [3], 89% (active); in experiment [4] it was 82.5% (active); in experiment [5], 86.2% (active); in experiment [6] it was -21.7%.
`NC1=NCC(c2ccccn2)C1c1ccc(F)cc1` (stereo unspecified): the growth inhibition in experiment [1] was -11.9%; in experiment [2], -34.9%; in experiment [3] it was 1.1%; in experiment [4] it was 7.75%; in experiment [5], -18.7%; in experiment [6] it was -14%.
`O=C(Nc1cc(Br)c2cccc3c2c1CC3)c1ccccc1`: the growth inhibition was 6.35% in experiment [1]; 10.9% in experiment [2]; 1.45% in experiment [3]; -5.25% in experiment [4]; 14.3% in experiment [5]; -0.95% in experiment [6].
Take `COc1cc(/C=N/NC(=O)C(=O)N/N=C/c2cc(OC)c(OC)c(OC)c2)cc(OC)c1OC`: the growth inhibition in experiment [1] is -20.4%; in experiment [2], -34.1%; in experiment [3], -24.7%; in experiment [4], 3.9%; in experiment [5], -20%; in experiment [6], -21.1%.
Regarding `CCCNC(=O)Oc1ccccc1C(N)=O`, the growth inhibition is -3.35% in experiment [1]; -20.1% in experiment [2]; -4.4% in experiment [3]; -44% in experiment [4]; 8% in experiment [5]; -5.75% in experiment [6].
As to `N#Cc1c(-c2ccccc2)[nH]c2ccc(Cl)cc2c1=O`, the growth inhibition was 6.6% in experiment [1]; -30.5% in experiment [2]; -21.7% in experiment [3]; -7.8% in experiment [4]; -9.75% in experiment [5]; -28.1% in experiment [6].
Turning to `O=C(Nc1nc2ncn(CC(COc3ccccc3)OC(=O)c3ccccc3)c2c(=O)[nH]1)c1ccccc1` (stereo unspecified), the growth inhibition was -9.85% in experiment [1]; 9.55% in experiment [2]; 6.5% in experiment [3]; 15.2% in experiment [4]; 12.2% in experiment [5]; -6.65% in experiment [6].
For `CC(=O)Nc1ccc(C2C(C(=O)Nc3ccccc3)=C(C)NC(C)=C2C(=O)Nc2ccccc2)cc1`, the growth inhibition in experiment [1] is 17.1%; in experiment [2], -2.6%; in experiment [3], 12.7%; in experiment [4], 11.2%; in experiment [5] it was 32.5%; in experiment [6], -2.2%.
With `CCSCCOC(=S)Nc1ccccc1`, the growth inhibition in experiment [1] is -6.25%; in experiment [2], -8.05%; in experiment [3] it was -4.9%; in experiment [4], 0.7%; in experiment [5], 4.25%; in experiment [6] it was 7.1%.
As for `C#CC(C)(O)c1ccccc1` (stereo unspecified), the growth inhibition in experiment [1] is -1.15%; in experiment [2] it was -22.1%; in experiment [3], -7.75%; in experiment [4], -21.6%; in experiment [5] it was -1.95%; in experiment [6], -11.6%.
On to `COc1cc2c(cc1OC)C1CCN3CCCC3N1CC2` (stereo unspecified), for which the growth inhibition was -7.8% in experiment [1]; 7.6% in experiment [2]; 0.1% in experiment [3]; -14.9% in experiment [4]; 2.2% in experiment [5]; 3.3% in experiment [6].
With `CCCC(NC(=O)CNC(=O)OCc1ccccc1)C(=O)O` (stereo not drawn) (Cbz-Gly-[ξNva]-OH), the growth inhibition in experiment [1] was 31.6%; in experiment [2] it was 7%; in experiment [3], 2.35%; in experiment [4], 19.9%; in experiment [5] it was 5.45%; in experiment [6] it was 3.95%.
Turning to `COc1ccc(N2C=Nn3c(nc4sc(C)c(C)c4c3=O)C2)cc1`, the growth inhibition in experiment [1] was 7%; in experiment [2], 12.9%; in experiment [3], 20.9%; in experiment [4] it was -12.3%; in experiment [5], 12.9%; in experiment [6] it was -1%.
